# Screening data deposited in PubChem BioAssay by several laboratories.
# Vc quorum ag: quorum light induction in luxS cqsA deficient V. cholerae | 350,000 compounds, 0.16% hits | V. cholerae BH1578 lux reporter, luminescence, 6 h | activation, % at 18.7 µM; in the data active = activation mostly above about 9.7%, no sharp cut-off
# DUSP3 inh: blocks human VHR1 dual specificity phosphatase; AID 1654; recombinant VHR phosphatase, pNPP absorbance; P51452; inhibition, % at 13.3 µM; 290,000 compounds, 0.52% hits; in the data active = inhibition above about 50%
# Target sequence (P51452 whole entry, looked up): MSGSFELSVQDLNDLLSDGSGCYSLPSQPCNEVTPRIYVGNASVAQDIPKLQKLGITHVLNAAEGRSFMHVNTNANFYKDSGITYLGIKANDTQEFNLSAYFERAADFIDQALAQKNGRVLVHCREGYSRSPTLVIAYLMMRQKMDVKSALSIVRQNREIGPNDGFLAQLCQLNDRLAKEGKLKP
# Yp Topo-I inh: Y. pestis Topo-I inhibition via cleavage products. AID 504884. activity, % at 10 µM. Y. pestis Topo-I cleavage product accumulation, plate reader. 360,000 compounds, 0.064% hits; in the data active = activity above about 50%, passing the limit was not always enough
# MazF activator: increases E. coli MazEF RNase cleavage of RNA. P0AE70. FAM/BHQ RNA-DNA oligo cleavage fluorescence, 5 h. activation, % at 20 µM. 350,000 compounds, 0.32% hits; in the data active = activation above about 50%
# Target sequence (P0AE70 whole entry, looked up): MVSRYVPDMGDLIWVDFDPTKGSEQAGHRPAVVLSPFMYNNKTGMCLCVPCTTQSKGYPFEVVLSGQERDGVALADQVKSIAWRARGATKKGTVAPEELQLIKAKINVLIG
# PrPC TRFRET: reduces human prion protein on the cell surface. cell surface PrPC, TR-FRET read-out. inhibition, % at 13.8 µM. 370,000 compounds, 0.43% hits. AID 720596; in the data active = inhibition above about 24%; note: 0% = median of the test wells and 100% = reference compound wells
# CCHF vOTU inh-1: CCHFV vOTU protease inhibition | AID 651958 | 370,000 compounds, 0.55% hits | Pep-AMC fluorescence | inhibition, % at 11.5 µM; note: 0% = vehicle wells with enzyme and 100% = no enzyme wells
# CCHF vOTU inh-2: confirmation of CCHF virus vOTU protease inhibitors. 1,900 compounds, 17% hits. Recombinant CCHFV vOTU, Pep-AMC fluorescence. inhibition, % at 11.5 µM. AID 686976. shares compounds with CCHF vOTU inh-1
# * marks the source's active call; other numbers are inactive results; i = inactive; x = no result given. This is a sample that favours compounds with a hit; in the whole collection about 1.8% have one here. Cut-off read from the data, not from the text of the source, unless noted: active = inhibition above about 30%; inactive = the rest.
SMILES,Vc quorum ag,DUSP3 inh,Yp Topo-I inh,MazF activator,PrPC TRFRET,CCHF vOTU inh-1,CCHF vOTU inh-2
Cc1ccc(C)c(OCC(=O)N(Cc2ccccc2)c2c(N)n(Cc3ccccc3)c(=O)[nH]c2=O)c1,i,x,14,0,-3,-2,x
Nc1ccc2nn(-c3cccc4ccccc34)nc2c1,-1,17,-11,-9,4,60*,12
O=C(Nc1cccc(C(=O)O)c1)Nc1cccc2ccccc12,-1,30,-2,1,4,7,x
COC(=O)C1CN(Cc2cn(Cc3ccc(Cl)cc3)nn2)CCS(=O)(=O)N1Cc1ccc(F)cc1 (centres undefined),x,x,x,x,2,-1,x
Cc1ccc(CNC(=O)CCSCc2cccc(F)c2)cc1,-1,10,14,0,-4,2,x
O=C(NC(=S)Nc1ccccc1N1CCCC1)c1cccs1,0,-18,4,-14,1,37*,38*
O=S(=O)(c1ccc2nc(-c3ccco3)c(-c3ccco3)nc2c1)N1CCOCC1,i,3,11,-8,-10,73*,40*
CCN(CC)C(=O)CC[C@@H]1CC[C@]2(CCCN(Cc3ccccc3)C2)O1,x,x,x,x,-8,4,x
COc1ccc(NS(=O)(=O)c2cccc(C(=O)N3CCN(C/C=C/c4ccccc4)CC3)c2)cc1,i,x,17,10,10,30*,-11
C[C@@H]1CCCCO[C@H](CN(C)Cc2ccc(Cl)c(Cl)c2)[C@H](C)CN([C@@H](C)CO)C(=O)c2cc(NC(=O)Nc3ccc(F)cc3)ccc2O1,i,x,3,-3,-6,31*,-14
O=C(CO)N/N=C/c1ccc(Cl)cc1,i,7,-8,8,6,2,x
COC(=O)NN=C1CCC(c2ccccc2)CC1 (centres undefined),-2,7,3,-5,-2,14,x
CCCCC1C2=C(CC(C)(C)CC2=O)OC2=C1C(=O)CC(C)(C)C2,0,5,34,0,-4,30*,-2
COC(=O)[C@]12CCCCC=C1N(CCC1=CCCCC1)C(=O)[C@H](CC(=O)NCCC(C)C)C2,x,x,x,x,5,44*,-6
CCCCn1c(NC(=O)c2ccco2)c(C(=O)OCC)c2nc3ccccc3nc21,-1,-1,2,4,-10,55*,-97
CCCN(CCC)Cc1cc(=O)oc2ccccc12,x,x,x,x,-5,7,x
CC(C)(C)OC(=O)CNC(=O)c1[nH]cnc1C(=O)Nc1ccc(CNC(=O)OC(C)(C)C)cc1,8,7,0,-15,1,28,x
O=C(CN1C(=O)c2ccccc2C1=O)NC1CCS(=O)(=O)C1 (centres undefined),-1,x,0,2,1,-4,x
CCOC(=O)c1cc2sc(C)cc2n1CC(=O)N1CCOCC1,2,14,-2,3,7,12,x
O=C(OCC#CCSc1nnc(-c2cccs2)o1)c1ccc(F)cc1,x,x,x,x,2,x,x
O=C(CC1CCCC1)N1CC[C@H]2[C@H](CCCN2Cc2cc(F)cc(F)c2)C1,x,x,x,x,5,4,x
CCCCNC(=O)C[C@H]1C[C@@]2(C(=O)OC)C(=C[C@H](C3CCCC3)O[C@@H]2C)N(CCC2=CCCCC2)C1=O,x,x,x,x,-7,11,x
Cc1cccc(OCC(=O)Nc2ccc(CN3CCOCC3)cc2)c1C,1,16,4,4,1,35*,-8
CN(C(=S)Nc1ccc(Oc2ccccc2)cc1)c1ccc(O)cc1,0,-4,6,-1,1,30*,-24
O=c1[nH]ncc(N/N=C\c2cccs2)c1Cl,0,22,-2,7,-21,30*,-8
SMILES,Vc quorum ag,DUSP3 inh,Yp Topo-I inh,MazF activator,PrPC TRFRET,CCHF vOTU inh-1,CCHF vOTU inh-2
C[C@@H]1CCCCO[C@H](CN(C)C(=O)Cc2ccccc2)[C@@H](C)CN([C@H](C)CO)C(=O)c2cc(NC(=O)Nc3ccccc3)ccc2O1,2,x,8,-16,-3,31*,-12
COc1cc(/C=C2\SC(=S)N(CC(=O)O)C2=O)ccc1OS(=O)(=O)c1ccc(C)cc1,-1,x,29,-13,-13,54*,8
CCCCCCCCN1C(=O)[C@H](CC(=O)N2CCCC2)C[C@@]2(C(=O)OCC)CCCC=C12,x,x,x,x,-4,34*,20
COc1ccc(N2C(=O)[C@@H]3[C@H](C2=O)[C@H](C(C)=O)N2c4ccccc4C=C[C@@H]32)cc1,0,21,6,-18,1,-2,x
COC(=O)[C@]12C[C@H](CC(=O)NCc3cccc(C(F)(F)F)c3)C(=O)N(Cc3ccccc3)C1=C[C@H](C(C)C)O[C@@H]2C1CC1,x,x,x,x,1,41*,-4
CC1=C(C(=O)N(C(C)C)C(C)C)CC(CC(=O)NCCCCc2ccccc2)C(=O)N1Cc1ccc(C(C)(C)C)cc1 (centres undefined),x,x,x,x,13,35*,16
O=C1C2C3CCCC3=C3CCCC3C2C(=O)N1c1cccc(Cl)c1 (centres undefined),3,23,0,-6,-3,-11,x
COc1ccc(/C=N/Nc2nncn2N)cc1Br,0,2,-3,-31,6,91*,4
Cc1[nH]cnc1CN1CCc2c(c3ccccc3n2C)C1=O,0,x,19,6,-2,72*,24
Cc1sc2ncnc(Sc3ccccc3C(=O)Nc3ccc(C#N)cc3)c2c1C,0,8,-4,-16,21,-4,x
COC(=O)C1=C(C)N(Cc2ccccc2C(F)(F)F)C(=NCc2ccc(C(F)(F)F)cc2)NC1c1cccc(Cl)c1 (centres undefined),x,x,x,x,9,36*,-5
CN1CCN(C(=O)c2cc3ccccc3[nH]2)CC1,0,-16,-2,-15,-6,-5,x
CCOC(=O)Nc1ccc(NCc2ccc(F)cc2)nc1N,0,x,-4,26,-6,67*,-5
O=C1CCN(CC2CCCCC2)C=C1C(=O)c1ccccc1,i,x,-4,11,5,32*,-13
COc1ccc(-n2c(SCC(=O)Nc3cc(C)c(NC(=O)c4ccccc4)cc3OC)nnc2-c2ccco2)cc1,x,x,x,x,2,15,x
OCCNc1c2ccccc2nc2c(F)c(F)c(F)c(F)c12,0,-1,-2,-4,-11,-140,x
CCCCCCCCN1C(=O)[C@@H](CC(=O)NCc2ccccc2)C[C@@]2(C(=O)OC)C1=C[C@H](C(C)C)O[C@@H]2C1CC1,x,x,x,x,7,39*,12
Cc1cc(OCC(=O)OCC(=O)N(C)c2c(N)n(Cc3ccccc3)c(=O)[nH]c2=O)ccc1Cl,0,x,13,-9,2,-4,x
O=C(N/N=C/c1cccs1)c1ccccn1,-2,7,5,9,-4,-7,x
Cc1nnc(N/N=C/c2ccccc2C(F)(F)F)n1N,-1,17,-5,1,-5,65*,-8
C=CCn1c(O)c(N=NC(=O)CNC(=O)/C=C/c2ccc(OC)cc2)c2ccccc21,0,21,22,0,-1,5,x
COC(=O)[C@@]12C[C@@H](CC(=O)NCc3ccc(C)o3)C(=O)N(CCc3ccc(OC)c(OC)c3)C1=CCC(C)(C)C2,x,x,x,x,-2,36*,-4
CC(=O)Nc1ccc(NS(=O)(=O)c2ccc(-c3cnc(C4CC4)o3)cc2)cc1,0,6,-2,16,-6,8,x
CC1=C(C(=O)N2CCCCCC2)CC(CC(=O)NCCCCc2ccccc2)C(=O)N1CCC1=CCCCC1 (centres undefined),x,x,x,x,-7,19,x
CCN(CC)CCCN1C(=O)C(=O)/C(=C(/O)c2ccccc2)C1c1cc(OC)ccc1OC (centres undefined),i,16,-1,14,-20,54*,-28
